From PubChem
Compounds with a hit are over-represented: about 3% of the library has one in this group of screens.
p53null 32C kill = p53 null cell cytotoxicity, permissive temperature | Potency, µM (top dose mostly 46.1 µM), without a hit: top-dose activity change, negative = cytotoxicity, hits mostly cytotoxic | H1299-neo p53 null cells, ATP luminescence, 24 h, 32C | 55,000 compounds, 0.62% hits;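 note: potency is the fitted concentration of half-maximal effect; 0% = DMSO only and -100% = full killing by 100 µM tamoxifen; nearly all actives have a fitted effect of over 55% in size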
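We seeded p53-null H1299-neo cells, incubated them overnight at 37C, and added compounds across a range up to 46 uM. After 24 hours at 32C, ATP reagent was applied for 20 min at room temperature and luminescence recorded.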
p53null 39C tox = selectivity test: cytotoxicity in p53 null cells, nonpermissive temperature. H1299 p53-null (neo) cells, 39C, ATPlite viability, 24 h. Potency, µM (series often up to 46.1 µM), without a hit: at the highest dose activity, negative = cell killing, hits mostly cytotoxic. 55,000 compounds, 0.97% hits. AID 904;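 note: potency is the fitted concentration of half-maximal effect; 0% = DMSO only and -100% = full killing by 100 µM tamoxifen; nearly all actives have a fitted effect of over 50% in size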
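Luminescent ATP signal reported cell survival after H1299 lines (neo, p53 null; or p53 A138V) received up to 46 uM compound and 24 hr incubation at 39C.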
PMP22 txn prim = modulates PMP22 transcription in S16 Schwann cells; S16 Pmp22-F2sN Schwann cells, FLuc/NLuc coincidence luminescence, 24 h; Potency, µM (series often up to 57.5 µM), for the others: at the top dose activity change, negative = inhibition, actives largely listed as inhibitors; 43,000 compounds, 2% hits; active = clear falling dose curves in both reporters; inconclusive = both reporters move, but less clearly or upward; inactive = either reporter flat; the % is the NLuc reporter signal; note: potency is the fitted concentration of half-maximal effect; % is set by controls: 0 for no effect and ±100 for the full control effect
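Reporter cells (S16 Pmp22-F2sN, 500–1,000 per well) exposed to compounds for 24 h, 37C, 5% CO2; lysis with FLuc read after 10 min, then Stop&Glo and NLuc read after 10 min.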
pS6 MEF inh = inhibitors of mTORC1 signaling in Tsc2-/- p53-/- MEF cells; Tsc2-/- p53-/- MEF, phospho-rpS6 immunofluorescence/PI, 24 h; Potency, µM (highest dose often 38.3 µM), inactives show at the highest dose activity change, negative = inhibition, actives largely listed as inhibitors; 44,000 compounds, 0.78% hits; AID 493208;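 note: potency is the fitted concentration of half-maximal effect; plate controls were DMSO for no effect and rapamycin for full effect; nearly all actives have a fitted effect of over 50% in size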
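Tsc2-/-, p53-/- MEFs (empty-vector stable line) in DMEM + 10% FBS were treated with compounds 24 h at 37 degree Celsius, fixed, and immunostained for phospho-rpS6 (Alexa-488) with propidium iodide counterstain. Laser-scanning cytometry gave % positive cells, normalized against 7.5 nM rapamycin and DMSO.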
GALC G270D up = enhancers of human galactocerebrosidase G270D mutant activity in cells; 45,000 compounds, 0.1% hits; 145M-Twi-hGALC-G270D cells (Twitcher mouse brain line with human GALC G270D), HMU-beta-Gal fluorescence, 48 h; AID 1159614; Potency, µM (highest dose often 57.5 µM), actives largely listed as activators; P54803; note: potency is the fitted concentration of half-maximal effect; 0% is about no effect; nearly all actives have a fitted effect of over 65% in size
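Fluorescence readout: HMU-β-gal cleavage by mutant GALC (0.1 mM final, citrate/phosphate pH 5.2 with 1 mg/mL taurocholate), stopped with carbonate/bicarbonate plus Triton X-100. Cells: murine Twitcher 145M-Twi expressing human G270D GALC; qHTS for activators.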
S16 viability = toxic to S16 Pmp22-F2sN Schwann cells. S16 Pmp22-F2sN Schwann cells viability, CellTiter-Glo, 24 h. Potency, µM (top dose mostly 57.5 µM), without a hit: top-dose activity change, negative = cytotoxicity, actives largely listed as cytotoxic. 43,000 compounds, 0.48% hits; note: potency is the fitted concentration of half-maximal effect; % is set by controls: 0 for no effect and ±100 for the full control effect; nearly all actives have a fitted effect of over 65% in size
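Used to flag compounds lowering reporter output through toxicity, this quantitative HTS measures ATP-based CellTiter-Glo luminescence in S16 Pmp22-F2sN Schwann cells after 24 h compound exposure at 37C.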
NLuc saturating = inhibits NanoLuc at saturating substrate, PMP22 counter-screen | shares compounds with PMP22 txn prim | Secreted NLuc enzyme (filtered S16 cell medium), Nano-Glo luminescence | Potency, µM (series often up to 57.5 µM), without a hit: at the top dose activity change, negative = inhibition, hits mostly inhibitors | 690 compounds, 4% hits | AID 1508638; note: potency is the fitted concentration of half-maximal effect; % is set by controls: 0 for no effect and ±100 for the full control effect
NLuc Km counter = NanoLuc inhibition at Km substrate, PMP22 artifact check; shares compounds with PMP22 txn prim; secreted NLuc enzyme, coelenterazine luminescence, Km conditions; Potency, µM (top dose mostly 57.5 µM), without a hit: top-dose activity change, negative = inhibition, most hits filed as inhibitors; 690 compounds, 5% hits; AID 1508639; note: potency is the fitted concentration of half-maximal effect; % is set by controls: 0 for no effect and ±100 for the full control effect
FLuc counter = counter-screen for PMP22 expression modulators: firefly luciferase inhibition; purified P. pyralis FLuc, luminescence, 10 min; Potency, µM (top dose mostly 57.5 µM), for inactives: at the top dose activity, negative = inhibition, hits mostly inhibitors; 690 tested, under 10 active; shares compounds with PMP22 txn prim; note: % of control where 0% means no effect
Target sequence (P08659 whole entry, looked up): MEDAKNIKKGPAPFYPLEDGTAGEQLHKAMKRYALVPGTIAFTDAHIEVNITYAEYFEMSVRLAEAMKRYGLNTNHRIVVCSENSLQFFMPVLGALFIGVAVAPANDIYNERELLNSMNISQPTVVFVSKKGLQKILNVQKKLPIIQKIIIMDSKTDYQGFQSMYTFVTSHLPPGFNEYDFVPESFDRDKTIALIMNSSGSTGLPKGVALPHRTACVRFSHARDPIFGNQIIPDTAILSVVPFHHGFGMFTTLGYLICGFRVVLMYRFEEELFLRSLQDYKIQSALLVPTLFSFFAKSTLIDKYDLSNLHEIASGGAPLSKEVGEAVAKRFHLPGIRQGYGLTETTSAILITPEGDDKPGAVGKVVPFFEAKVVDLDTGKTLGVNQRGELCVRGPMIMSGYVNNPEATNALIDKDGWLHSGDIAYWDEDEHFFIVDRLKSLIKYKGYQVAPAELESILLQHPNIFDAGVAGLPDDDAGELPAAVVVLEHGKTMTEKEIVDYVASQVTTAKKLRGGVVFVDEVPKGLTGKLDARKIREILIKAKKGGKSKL
S16 F2sN tox cnf = S16 Schwann cell cytotoxicity, confirmatory; shares compounds with PMP22 txn prim; S16 Schwann cells viability, CellTiter-Glo ATP luminescence, 24 h; Potency, µM (titrated, usually from 57.5 µM), for the others: at the highest dose activity change, negative = viability loss, most hits filed as cytotoxic; 690 compounds, 7% hits; AID 1508641; note: potency is the fitted concentration of half-maximal effect; % is set by controls: 0 for no effect and ±100 for the full control effect
PMP22 txn conf = PMP22 transcription modulation, confirmatory | AID 1508646 | Potency, µM (top dose mostly 57.5 µM), for the others: at the highest dose activity change, negative = inhibition, most hits filed as inhibitors | shares compounds with PMP22 txn prim | S16 Schwann cells Pmp22-F2sN, dual luciferase, 24 h | 690 compounds, 22% hits; active = clear falling dose curves in both reporters; inconclusive = both reporters move, but less clearly or upward; inactive = either reporter flat; the % is the FLuc reporter signal; note: potency is the fitted concentration of half-maximal effect
The depositor's hits bear a star; i = inactive; ? = inconclusive; . = no result shown. Unless noted, calls come from the whole dose curve; as a rule, active = well fitted curve in the direction sought with a large enough effect; inconclusive = small, poorly fitted or top-dose-only effect, or another doubt; inactive = no such curve, though single readings can be large; an effect the other way counts as inactive or inconclusive.

SMILES	p53null 32C kill	p53null 39C tox	PMP22 txn prim	pS6 MEF inh	GALC G270D up	S16 viability	NLuc saturating	NLuc Km counter	FLuc counter	S16 F2sN tox cnf	PMP22 txn conf
COCCCNC(=O)c1ccc(-n2c(-c3ccccc3)cc3c2CCCC3)cc1	8%	10%	?	-20%	i	2%	.	.	.	.	.
CC(=O)N(CC(O)CO)c1c(I)c(C(=O)NCCO)c(I)c(C(=O)NCC(O)CO)c1I (stereo not drawn)	.	.	.	.	i	.	.	.	.	.	.
CSc1ccc(CCNC(=O)c2c(C)nn(-c3ccc(F)cc3)c2-n2cccc2)cc1	32%	93%	15µM*	0%	i	-13%	-13%	4%	-12%	-15%	?
CCOC(=O)c1c(C)[nH]c(CCC(=O)NCCCN2CCN(c3cc(Cl)ccc3C)CC2)c1C	12%	-36%	15µM*	?	i	?	-11%	4%	-3%	?	?
O=C(c1cc2ccccc2oc1=O)N(Cc1cccs1)Cc1cccs1	-4%	-1%	.	.	.	.	.	.	.	.	.
COc1ccc(C(=O)Nc2ccc3nc(N4CCC(C)CC4)cc(C)c3c2)cc1	?	?	-7%	-8%	i	14%	.	.	.	.	.
O=C(Nc1ccc(OC(F)(F)F)cc1)c1cc2ccccn2n1	?	?	?	-1%	i	-2%	.	.	.	.	.
Cc1ccc(Nc2cc(C(=O)NC3CCCC3)c3ccccc3n2)cc1C	-2%	-15%	2.8µM*	-13%	i	-8%	2%	1%	?	9%	-11%
CCCC1=Nc2cc(C(=O)NC3CCCC3)ccc2Sc2ccc(C)cc21	24%	?	3.7µM*	-10%	i	2%	-8%	-1%	9%	-2%	4.4µM*
Cc1ccc(NC(=O)CSc2nc3ccccc3nc2Cc2ccccc2)c(C)c1	4%	6%	9.5µM*	0%	i	-3%	-4%	-3%	-1%	17%	?
Cc1cccc(-c2cc(C(=O)NCc3ccccn3)c3ccccc3n2)c1	-25%	.	.	.	.	.	.	.	.	.	.
CCOc1cc(C(Nc2cc(C)ccn2)c2ccc3cccnc3c2O)ccc1OC (stereo not drawn)	?	?	10µM*	?	i	?	?	17µM*	-1%	?	?
Cc1ccc2[nH]c(CSc3nnc(COc4ccccc4C)n3C)cc(=O)c2c1	-7%	25%	13µM*	-14%	i	?	?	?	-7%	?	-23%
CCOC(=O)C1CCN(C(=O)C2CCN(c3nnc(C)c4c(C)n(-c5ccccc5)nc34)CC2)CC1	19%	-4%	14µM*	-5%	i	18%	-10%	0%	3%	2%	-22%
Cc1ccccc1OC(=O)c1cc(-c2ccc3c(c2)OCCO3)on1	?	?	3%	2%	i	-1%	.	.	.	.	.
COc1ccc(-n2nc3c(N4CCC(C(=O)NCCc5ccccc5)CC4)nnc(C)c3c2C)cc1	-1%	-4%	6%	1%	i	-3%	.	.	.	.	.
CCCCN1C(=O)C(O)(c2c(C)[nH]c3ccccc23)c2ccccc21 (stereo not drawn)	5%	-10%	19µM*	?	i	?	.	.	.	.	.
Cc1ccc(S(=O)(=O)Cc2ccccc2Cl)cc1	10%	.	.	.	.	.	.	.	.	.	.
CN(C)c1ccc(CNC(=O)CCCn2ccc3cc(S(=O)(=O)N4CCCC4)ccc32)cc1	-3%	3%	?	-9%	i	?	.	.	.	.	.
COc1ccc(Nc2nc3c(S(=O)(=O)c4ccccc4)nnn3c3ccc(Cl)cc23)cc1OC	-11%	-3%	-9%	-9%	i	4%	.	.	.	.	.
CCCSc1ncc(Cl)c(C(=O)Nc2ccc(S(=O)(=O)N3CCC(C)CC3)cc2)n1	14%	11%	?	-7%	i	-10%	.	.	.	.	.
Cc1ccnc(NC(c2cccc(O)c2)c2ccc3ccc(C)nc3c2O)c1 (stereo not drawn)	-8%	-7%	?	?	i	-2%	.	.	.	.	.
CCc1ccc(-n2c(SCc3cccc(F)c3)nc3[nH]ncc3c2=O)cc1	37%	16%	16µM*	-6%	i	?	-18%	?	-3%	?	?
CCOc1ccc(CN2C(=O)C(=O)c3cccc(C)c32)cc1OC	-1%	20µM*	11µM*	-22%	i	14%	?	?	-13%	-11%	?
CCOC(=O)c1cnc2ccccc2c1Nc1ccc(N2CCOCC2)cc1	-10%	29%	?	2%	i	2%	.	.	.	.	.
O=C(Nc1ccc(F)cc1Cl)C1CCN(c2ncnc3c2nc2n3CCCCC2)CC1	0%	-1%	17µM*	-3%	i	-25%	-19%	8%	-14%	-3%	?
CCOc1ccc(OCC)c(NC(=O)c2nnn(CC(=O)Nc3cc(Cl)ccc3OC)c2N)c1	-16%	-7%	11µM*	-17%	i	14%	-4%	7%	7%	?	14µM*
CC(=O)N1c2ccc(S(=O)(=O)NCC3CCC(C(=O)Nc4cc(C)ccc4C)CC3)cc2CC1C (stereo not drawn)	1%	-8%	?	-20%	i	?	-15%	2%	4%	-24%	-47%
